Experimental findings from PubChem BioAssay (NCATS) are described below.

The subject of one test is HACAT. Put plainly: qHTS assay to identify novel small-molecules to repurpose for Merkel cell carcinoma treatment (AID 1296009). Further: nearly all actives have a fitted effect of over 60% in size. The following applies: MCC and control cell lines, CellTiter-Glo viability, 72 h; at 44.8 µM (top of the series) unless noted. In a few lines:
(§1)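 After compound transfer in DMSO, plates were kept 72 hr at 37 degree celsius. Luminescent ATP signal from CellTiter-Glo served as viability measure, normalized against DMSO and no-cell controls.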
(In qHTS, concentration-response curves come from the screen itself.)

The subject of another test is MCC-13. The description is as above. The following applies: MCC and control cell lines, CellTiter-Glo viability, 72 h; series mostly up to 46 µM. In a few lines: as §1
For orientation: Cellular ATP, detected with luciferase, serves as a proxy for viable cell number.

Another test relates to MCC-26. The test is described as above. Particulars: MCC and control cell lines, CellTiter-Glo viability, 72 h; series mostly up to 46 µM. In a few lines:
as §1

Another test deals with MKL-1. Described as above. The following applies: MCC and control cell lines, CellTiter-Glo viability, 72 h; series mostly up to 46 µM. In a few lines:
as §1

The next test has as its system MKL-2. Described as above. The following applies: MCC and control cell lines, CellTiter-Glo viability, 72 h; series mostly up to 46 µM. In a few lines:
as §1

The test system of another test is UISO. The description is as above. Particulars: MCC and control cell lines, CellTiter-Glo viability, 72 h; series mostly up to 46 µM. In a few lines: as §1
A further test deals with WaGa. Described as above. Particulars: MCC and control cell lines, CellTiter-Glo viability, 72 h; series mostly up to 46 µM. In a few lines:
as §1

The next test deals with C33A. Put plainly: Primary qHTS to identify gynecologic anti-cancer compounds using libraries of approved drugs and bioactive compounds (AID 1345084). Further: nearly all actives have a fitted effect of over 55% in size. Further: potency means the concentration at half of the fitted maximal effect. The following applies: Gynecologic cancer cell panel viability, ATPlite luminescence, 48 h; series mostly up to 57.5 µM. In a few lines: (§2)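 Luminescence from the ATPlite ATP-monitoring reagent indicates viable cell number; lower signal means cytotoxicity. Cells received compound 16 h after seeding and were exposed for 48 h across five concentrations.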

For another test, the system named is CASKI. Described as above. The following applies: Gynecologic cancer cell panel viability, ATPlite luminescence, 48 h; series mostly up to 57.5 µM. In a few lines: as §2
The test system of the next test is Es-2. Described as above. The following applies: Gynecologic cancer cell panel viability, ATPlite luminescence, 48 h; series mostly up to 57.5 µM. In a few lines: as §2
Another test relates to TAB165. Put plainly: qHTS profiling for inhibitors of Plasmodium falciparum proliferation (AID 504749). Further: nearly all actives have a fitted effect of over 60% in size. Further: potency means the concentration at half of the fitted maximal effect. Particulars: P. falciparum in erythrocytes, SYBR Green DNA, 72 h; series mostly up to 28.7 µM. In a few lines:
(§3)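 Three-day growth assay of blood-stage parasites in erythrocytes (0.3% parasitemia, 2.5% hematocrit) at 37 C, 5% CO2, quantified by SYBR Green DNA staining after overnight detergent lysis.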

Another test deals with W2. The test is described as above. The following applies: P. falciparum in erythrocytes, SYBR Green DNA, 72 h; series mostly up to 28.7 µM. In a few lines: as §3
In the next test the test system is KB-3-1. Put plainly: Cytotoxic Profiling of Annotated Libraries Using Quantitative High-Throughput Screening (AID 1296008). Further: nearly all actives have a fitted effect of over 60% in size. On max response: on the % scale 0 is the no-effect control and ±100 the full control effect. The following applies: Five cell lines viability, CellTiter-Glo ATP luminescence, 48-72 h; max response: hits give low values. In a few lines:
(§4)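 Cytotoxicity was measured as CellTiter-Glo ATP luminescence, read after 10 min at room temperature. Compound treatment of the cells lasted 48 or 72 hr at 37 degrees Celsius in a qHTS format.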

Test [1] concerns NIH3T3. The test is described as above. The following applies: Five cell lines viability, CellTiter-Glo ATP luminescence, 48-72 h; max response: hits give low values. In a few lines: as §4
The test system of the next test is CAOV3. Put plainly: Primary qHTS to identify gynecologic anti-cancer compounds using libraries of approved drugs and bioactive compounds (AID 1345084). Further: nearly all actives have a fitted effect of over 55% in size. Further: potency means the concentration at half of the fitted maximal effect. The following applies: Gynecologic cancer cell panel viability, ATPlite luminescence, 48 h; series mostly up to 57.5 µM. In a few lines: as §2
The subject of test [2] is NIH3T3. Put plainly: qHTS assay to identify novel small-molecules to repurpose for Merkel cell carcinoma treatment (AID 1296009). Further: nearly all actives have a fitted effect of over 60% in size. The following applies: MCC and control cell lines, CellTiter-Glo viability, 72 h; at 44.8 µM (top of the series) unless noted. In a few lines: as §1

Several values for one entry are separate records, joined by “and”; a condition that tells them apart may be missing. Equal values may be shown once. Inconclusive results are not listed. Values without a mark were called inactive. Activity calls are given as the source filed them. The call rests on the fitted dose curve; in most records, active means well fitted curve in the direction sought with a large enough effect; inconclusive means small, poorly fitted or top-dose-only effect, or another doubt; inactive means no such curve, though single readings can be large; an effect the other way counts as inactive or inconclusive.

Turning to `CC(=O)CC(c1ccc([N+](=O)[O-])cc1)c1c(O)c2ccccc2oc1=O` (stereo not drawn), the result in the test on HACAT was inactive. Also, the Potency entry in the test on MCC-13, with MCC-26, in the test on MKL-1, with MKL-2, in the test on UISO and with WaGa was “inactive” in each case. For the same molecule, the Potency entry in the test on C33A, with CASKI and in the test with Es-2 was “inactive” in each case.

Turning to `CC1(C)CCC(NC(=O)[C@@H](N)CCC(=O)O)CC1`, the Potency entry in the test on TAB165 and in the test on W2 was “inactive” each time. In addition, the max response in the test on KB-3-1 was 5%.

For `C[C@]12C=CC(=O)C=C1CC[C@@H]1[C@@H]2[C@@H](O)C[C@@]2(C)[C@H]1CC[C@]2(O)C(=O)CO`, the call in the test with NIH3T3 [1] was inactive. Besides, the Potency entry with C33A, with CAOV3, with CASKI and with Es-2 was “inactive” in each case.

For the molecule `CC(CCc1ccccc1)NCC(O)c1ccc(O)c(C(N)=O)c1` (stereo not drawn), the Potency entry in the test on C33A, in the test with CAOV3, in the test on CASKI and with Es-2 was “inactive” in each case.

For `O=C(O)CCCCC(=O)O`, the Potency entry in the test with TAB165, in the test with W2, with C33A, with CASKI and in the test with Es-2 was “inactive” throughout.

Take `CN1C2CCC1CC(OC(=O)c1c[nH]c3ccccc13)C2` (stereo not drawn): the Potency result in the test on TAB165 and with W2 was “inactive” each time.

As to `c1ccc(-c2ccc(C(c3ccccc3)n3ccnc3)cc2)cc1` (stereo not drawn), the Potency with TAB165 was 2.82 µM (active); in the test on W2, 5.36 µM (active). The Potency entry in the test with MCC-13, with MCC-26, in the test on C33A, in the test with CAOV3, with CASKI and in the test on Es-2 was “inactive” in each case.

In the case of `CC(Cc1ccccc1)(NC(=O)CN)c1ccccc1` (stereo not drawn), the Potency entry in the test on C33A, with CAOV3, in the test with CASKI and in the test with Es-2 was “inactive” throughout.

For `Oc1c(Cl)cc(Cl)cc1Sc1cc(Cl)cc(Cl)c1O`, the Potency entry in the test with TAB165, in the test on W2, with C33A, with CAOV3, in the test on CASKI and in the test on Es-2 was “inactive” each time.

Regarding `O=C1OC(c2ccc(O)cc2)(c2ccc(O)cc2)c2ccccc21`, the Potency result in the test with TAB165, in the test on W2, with MCC-13, in the test on MCC-26, with MKL-1 and with MKL-2 was “inactive” throughout. Further, the Potency result in the test with UISO, in the test with WaGa, with C33A, in the test with CAOV3, in the test on CASKI and with Es-2 was “inactive” each time.

`CCCCc1nc(Cl)c(CO)n1Cc1ccc(-c2ccccc2-c2nn[nH]n2)cc1`: the Potency with TAB165 is 8.91 µM (active); in the test with W2 it was 10.7 µM (active). Further, the Potency result in the test on C33A, in the test with CAOV3, in the test with CASKI and in the test on Es-2 was “inactive” in each case.

Consider `O=C(OCCOCCO)c1ccccc1Nc1cccc(C(F)(F)F)c1`, for which the Potency result in the test with TAB165, in the test with W2, in the test with C33A, with CAOV3, in the test with CASKI and in the test with Es-2 was “inactive” each time.

`CC(=O)OCC(=O)[C@@]1(O)CC[C@H]2[C@@H]3CCC4=CC(=O)C=C[C@]4(C)[C@H]3[C@@H](O)C[C@@]21C`: the Potency entry with C33A, in the test on CAOV3, with CASKI and with Es-2 was “inactive” each time.

Consider `CCN(CC)C(=O)N1CCN(C)CC1`, for which the Potency entry in the test on TAB165, with W2, in the test with MCC-13, in the test with MCC-26, in the test with MKL-1 and with MKL-2 was “inactive” throughout. The Potency entry in the test on UISO, in the test with WaGa, in the test on C33A, in the test on CAOV3, in the test with CASKI and in the test with Es-2 was “inactive” each time.

In the case of `Nc1ccn([C@@H]2O[C@H](CO)[C@@H](O)C2(F)F)c(=O)n1`, the Potency result in the test on C33A and with CASKI was “inactive” in each case. Moreover, the Potency in the test with CAOV3 was 631 nM (active) and 1.12 µM (active).

As to `C#C[C@]1(OC(C)=O)CC[C@H]2[C@@H]3CCC4=C[C@@H](OC(C)=O)CC[C@@H]4[C@H]3CC[C@@]21C`, the Potency result in the test with TAB165, with W2, with C33A, with CAOV3, with CASKI and in the test on Es-2 was “inactive” each time.

For the molecule `CC(C)(CO)[C@@H](O)C(=O)NCCCO`, the Potency result in the test with TAB165, in the test with W2, in the test on MCC-13, in the test on MCC-26, in the test with MKL-1 and in the test with MKL-2 was “inactive” each time. Moreover, the Potency result with UISO, with WaGa, in the test with C33A, in the test with CASKI and in the test with Es-2 was “inactive” each time. Further, the molecule was classed as inactive in the test on NIH3T3 [2].

In the case of `CCN(CC)CCNC(=O)COc1ccc(Cl)cc1`, the figures for the Potency in the test with TAB165 and in the test on W2 were 11.2 µM (active) and 13.5 µM (active), respectively. The Potency result with C33A, in the test with CASKI and in the test on Es-2 was “inactive” throughout.
